Results: PMC9911399, “Two distinct binding modes provide the RNA-binding protein RbFox with extraordinary sequence specificity”
Numbering of substitutions follows the chain as printed; changes in the protein carry UniProt numbers. Over roughly 16,000 sequences, “ka relative to ugcaugu” has its median near 0.0091; the highest 2% begin near 0.032. This excerpt belongs to a sample that is enriched for the highest values.

T1: RBFOX1 RRM (Homo sapiens, UniProt Q9NWB1 109-208)
T1 sequence: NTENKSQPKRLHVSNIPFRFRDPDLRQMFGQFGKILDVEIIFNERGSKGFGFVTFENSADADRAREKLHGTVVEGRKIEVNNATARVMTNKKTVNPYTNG

B1: UUAGAUC (DNA:RNA)
RNA: GGGAGACCGGAAUUCAGAUUGUCCUUAGAUCUUAAAUCCCGUCGUAGCCACCA
DNA 1: CAATCTGAATTCCGGTCTCCC
DNA 2: TGGTGGCTACGACGGGATT
B2: GGCGUGC (DNA:RNA)
RNA: B1 RNA with U25G, U26G, A27C, A29U, U30G
DNA 1: CAATCTGAATTCCGGTCTCCC
DNA 2: TGGTGGCTACGACGGGATT
B3: CUCGUCC (DNA:RNA)
RNA: B1 RNA with U25C, A27C, A29U, U30C
DNA 1: CAATCTGAATTCCGGTCTCCC
DNA 2: TGGTGGCTACGACGGGATT
B4: CCAUCUC (DNA:RNA)
RNA: B1 RNA with U25C, U26C, G28U, A29C
DNA 1: CAATCTGAATTCCGGTCTCCC
DNA 2: TGGTGGCTACGACGGGATT
B5: GCAUGCA (DNA:RNA)
RNA: B1 RNA with U25G, U26C, G28U, A29G, U30C, C31A
DNA 1: CAATCTGAATTCCGGTCTCCC
DNA 2: TGGTGGCTACGACGGGATT
B6: CGCAUCG (DNA:RNA)
RNA: GGGAGACCGGAAUUCAGAUUGUCCCGCAUCGUUAAAUCCCGUCGUAGCCACCA
DNA 1: CAATCTGAATTCCGGTCTCCC
DNA 2: TGGTGGCTACGACGGGATT
B7: GCAUCCG (DNA:RNA)
RNA: B6 RNA with C25G, G26C, C27A, A28U, U29C
DNA 1: CAATCTGAATTCCGGTCTCCC
DNA 2: TGGTGGCTACGACGGGATT
B8: GUCCGCA (DNA:RNA)
RNA: B6 RNA with C25G, G26U, A28C, U29G, G31A
DNA 1: CAATCTGAATTCCGGTCTCCC
DNA 2: TGGTGGCTACGACGGGATT
B9: GCAUUAA (DNA:RNA)
RNA: B6 RNA with C25G, G26C, C27A, A28U, C30A, G31A
DNA 1: CAATCTGAATTCCGGTCTCCC
DNA 2: TGGTGGCTACGACGGGATT
B10: GCAUCAG (DNA:RNA)
RNA: B6 RNA with C25G, G26C, C27A, A28U, U29C, C30A
DNA 1: CAATCTGAATTCCGGTCTCCC
DNA 2: TGGTGGCTACGACGGGATT
B11: UCCGAUU (DNA:RNA)
RNA: B1 RNA with U26C, A27C, C31U
DNA 1: CAATCTGAATTCCGGTCTCCC
DNA 2: TGGTGGCTACGACGGGATT
B12: CAACCGU (DNA:RNA)
RNA: B6 RNA with G26A, C27A, A28C, U29C, C30G, G31U
DNA 1: CAATCTGAATTCCGGTCTCCC
DNA 2: TGGTGGCTACGACGGGATT
B13: UACAUGG (DNA:RNA)
RNA: B6 RNA with C25U, G26A, C30G
DNA 1: CAATCTGAATTCCGGTCTCCC
DNA 2: TGGTGGCTACGACGGGATT
B14: UUGCUAC (DNA:RNA)
RNA: B1 RNA with A27G, G28C, A29U, U30A
DNA 1: CAATCTGAATTCCGGTCTCCC
DNA 2: TGGTGGCTACGACGGGATT
B15: GAUACGC (DNA:RNA)
RNA: B6 RNA with C25G, G26A, C27U, U29C, C30G, G31C
DNA 1: CAATCTGAATTCCGGTCTCCC
DNA 2: TGGTGGCTACGACGGGATT
B16: CGGGUUA (DNA:RNA)
RNA: B6 RNA with C27G, A28G, C30U, G31A
DNA 1: CAATCTGAATTCCGGTCTCCC
DNA 2: TGGTGGCTACGACGGGATT
B17: CACCGGG (DNA:RNA)
RNA: B6 RNA with G26A, A28C, U29G, C30G
DNA 1: CAATCTGAATTCCGGTCTCCC
DNA 2: TGGTGGCTACGACGGGATT
B18: CGGGGGG (DNA:RNA)
RNA: B6 RNA with C27G, A28G, U29G, C30G
DNA 1: CAATCTGAATTCCGGTCTCCC
DNA 2: TGGTGGCTACGACGGGATT
B19: GGGGGGG (DNA:RNA)
RNA: B6 RNA with C25G, C27G, A28G, U29G, C30G
DNA 1: CAATCTGAATTCCGGTCTCCC
DNA 2: TGGTGGCTACGACGGGATT
B20: GGGUUUA (DNA:RNA)
RNA: B6 RNA with C25G, C27G, A28U, C30U, G31A
DNA 1: CAATCTGAATTCCGGTCTCCC
DNA 2: TGGTGGCTACGACGGGATT
B21: CGGGUUG (DNA:RNA)
RNA: B6 RNA with C27G, A28G, C30U
DNA 1: CAATCTGAATTCCGGTCTCCC
DNA 2: TGGTGGCTACGACGGGATT
B22: GUCGGGG (DNA:RNA)
RNA: B6 RNA with C25G, G26U, A28G, U29G, C30G
DNA 1: CAATCTGAATTCCGGTCTCCC
DNA 2: TGGTGGCTACGACGGGATT
B23: GGGGUUA (DNA:RNA)
RNA: B6 RNA with C25G, C27G, A28G, C30U, G31A
DNA 1: CAATCTGAATTCCGGTCTCCC
DNA 2: TGGTGGCTACGACGGGATT
B24: GGGGUUG (DNA:RNA)
RNA: B6 RNA with C25G, C27G, A28G, C30U
DNA 1: CAATCTGAATTCCGGTCTCCC
DNA 2: TGGTGGCTACGACGGGATT
B25: GUGGCCC (DNA:RNA)
RNA: B1 RNA with U25G, A27G, A29C, U30C
DNA 1: CAATCTGAATTCCGGTCTCCC
DNA 2: TGGTGGCTACGACGGGATT
B26: GGGUGUG (DNA:RNA)
RNA: B6 RNA with C25G, C27G, A28U, U29G, C30U
DNA 1: CAATCTGAATTCCGGTCTCCC
DNA 2: TGGTGGCTACGACGGGATT
B27: CGGGUGG (DNA:RNA)
RNA: B6 RNA with C27G, A28G, C30G
DNA 1: CAATCTGAATTCCGGTCTCCC
DNA 2: TGGTGGCTACGACGGGATT
B28: CGGGGUG (DNA:RNA)
RNA: B6 RNA with C27G, A28G, U29G, C30U
DNA 1: CAATCTGAATTCCGGTCTCCC
DNA 2: TGGTGGCTACGACGGGATT
B29: GGGGUGG (DNA:RNA)
RNA: B6 RNA with C25G, C27G, A28G, C30G
DNA 1: CAATCTGAATTCCGGTCTCCC
DNA 2: TGGTGGCTACGACGGGATT
B30: GGGUGGU (DNA:RNA)
RNA: B6 RNA with C25G, C27G, A28U, U29G, C30G, G31U
DNA 1: CAATCTGAATTCCGGTCTCCC
DNA 2: TGGTGGCTACGACGGGATT
B31: GGGUGUC (DNA:RNA)
RNA: B1 RNA with U25G, U26G, A27G, G28U, A29G
DNA 1: CAATCTGAATTCCGGTCTCCC
DNA 2: TGGTGGCTACGACGGGATT
B32: CCGGGUG (DNA:RNA)
RNA: B6 RNA with G26C, C27G, A28G, U29G, C30U
DNA 1: CAATCTGAATTCCGGTCTCCC
DNA 2: TGGTGGCTACGACGGGATT
B33: GGGGGUG (DNA:RNA)
RNA: B6 RNA with C25G, C27G, A28G, U29G, C30U
DNA 1: CAATCTGAATTCCGGTCTCCC
DNA 2: TGGTGGCTACGACGGGATT
B34: ACGGGUG (DNA:RNA)
RNA: B1 RNA with U25A, U26C, A27G, A29G, C31G
DNA 1: CAATCTGAATTCCGGTCTCCC
DNA 2: TGGTGGCTACGACGGGATT

Target: T1, RBFOX1 RRM
Test: EMSA; HiTS-Eq, 1 nM pool, 10 min; buffer printed only for the single-RNA assays: 10 mM Tris pH 7.5, 150 mM NaCl, 3.4 mM EDTA, 0.001% NP-40, 30 C
Conditions: tags: His6 N-terminal (pET28a); label: 5' 32P
Procedure, shortened: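 Purified RbFox RRM (wild type or mutant) was equilibrated for 10 min in 50 µL with 1 nM of a 5′-radiolabelled pool of RNA with 7 randomized nucleotides, its flanks annealed to DNA oligonucleotides, across increasing protein concentrations. Free RNA was separated by 8% native PAGE, excised, reverse-transcribed, PCR-barcoded and sequenced on an Illumina HiSeq 2500. Relative association constants came from read-count changes of each variant against the control reaction, normalised to the cognate motif.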

Row | Binder | binding signal
1 | B1 | 0.0111 KA relative to UGCAUGU
2 | B2 | 0.0292 KA relative to UGCAUGU
3 | B3 | 0.00629 KA relative to UGCAUGU
4 | B4 | 0.00486 KA relative to UGCAUGU
5 | B5 | 0.751 KA relative to UGCAUGU
6 | B6 | 0.017 KA relative to UGCAUGU
7 | B7 | 0.0325 KA relative to UGCAUGU
8 | B8 | 0.0155 KA relative to UGCAUGU
9 | B9 | 0.00489 KA relative to UGCAUGU
10 | B10 | 0.0121 KA relative to UGCAUGU
11 | B11 | 0.00941 KA relative to UGCAUGU
12 | B12 | 0.00135 KA relative to UGCAUGU
13 | B13 | 0.0106 KA relative to UGCAUGU
14 | B14 | 0.015 KA relative to UGCAUGU
15 | B15 | 0.012 KA relative to UGCAUGU
16 | B16 | 0.0205 KA relative to UGCAUGU
17 | B17 | 0.00514 KA relative to UGCAUGU

Row | Binder | binding signal
18 | B18 | 0.0136 KA relative to UGCAUGU
19 | B19 | 0.0247 KA relative to UGCAUGU
20 | B20 | 0.0165 KA relative to UGCAUGU
21 | B21 | 0.0491 KA relative to UGCAUGU
22 | B22 | 0.0181 KA relative to UGCAUGU
23 | B23 | 0.0364 KA relative to UGCAUGU
24 | B24 | 0.0899 KA relative to UGCAUGU
25 | B25 | 0.0179 KA relative to UGCAUGU
26 | B26 | 0.0275 KA relative to UGCAUGU
27 | B27 | 0.0171 KA relative to UGCAUGU
28 | B28 | 0.0399 KA relative to UGCAUGU
29 | B29 | 0.0333 KA relative to UGCAUGU
30 | B30 | 0.0199 KA relative to UGCAUGU
31 | B31 | 0.0216 KA relative to UGCAUGU
32 | B32 | 0.0271 KA relative to UGCAUGU
33 | B33 | 0.0397 KA relative to UGCAUGU
34 | B34 | 0.0185 KA relative to UGCAUGU
